In all, about 2,100 compounds went through this assay and about 1,100 (52%) were called active. Not shown: some 27% with an inconclusive outcome. Calls follow the shape of the dose curve; as a rule, active = well fitted inhibition curve with a large enough effect; inconclusive = small, poorly fitted or top-dose-only effect; inactive = no such curve, though single readings can be large or run the other way. So high a share suggests a set chosen from earlier hits. This is one part of the list.
Potency is read from the fitted curve at half-maximal effect.

Sequence of DNA dC->dU-editing enzyme APOBEC-3G (Homo sapiens) (Q9HC16 whole entry, looked up): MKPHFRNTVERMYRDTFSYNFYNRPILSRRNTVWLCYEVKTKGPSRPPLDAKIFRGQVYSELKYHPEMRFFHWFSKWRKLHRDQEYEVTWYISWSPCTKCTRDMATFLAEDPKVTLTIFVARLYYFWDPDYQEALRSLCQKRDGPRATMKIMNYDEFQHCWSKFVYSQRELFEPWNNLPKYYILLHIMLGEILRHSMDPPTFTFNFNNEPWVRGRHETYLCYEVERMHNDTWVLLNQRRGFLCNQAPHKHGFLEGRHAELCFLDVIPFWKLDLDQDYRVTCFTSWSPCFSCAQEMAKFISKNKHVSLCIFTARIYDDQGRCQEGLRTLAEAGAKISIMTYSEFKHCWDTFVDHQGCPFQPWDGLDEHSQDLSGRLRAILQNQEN

The target in the assay is DNA dC->dU-editing enzyme APOBEC-3G (Homo sapiens) (UniProt Q9HC16). As to the kind of experiment: qHTS for inhibitors of Vif-A3G interactions: Cherry picks counterscreen.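 Also: hits raise yellow fluorescence by blocking Vif-driven A3G-eYFP degradation; nearly all actives have a fitted effect of over 70% in size.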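 As to max response: max response given as percent of control signal.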 The note with it: HeLa A3G-eYFP + Vif (tagged APOBEC3G with the HIV-1 protein that degrades it), eYFP fluorescence, 24 h. The text has this:
The recent discovery and characterization of host restriction factors, which provide a potent defense to invading retroviruses, has provided new targets for antiviral drug development. APOBEC3G (A3G) and APOBEC3F (A3F) are potent cytidine deaminases that block HIV-1 replication; HIV-1 expresses the Vif protein, which counteracts A3G and A3F by binding to them and inducing their proteasomal degradation. The Vif-A3G and Vif-A3F interactions provide two potential targets for development of small molecules which can interfere with the ability of Vif to degrade A3G or A3F. […] To identify inhibitors that can interfere with Vif mediated degradation of A3G and A3F, we have developed Hela cell lines that stably express A3G or A3F tagged with eYFP at the C-terminal end (A3G-eYFP or A3F-eYFP, respectively) and Vif. In the absence of an inhibitor, Vif induces degradation of A3G-eYFP and A3F-eYFP, and the cells are not fluorescent. In the presence of an inhibitor, it is expected that Vif will be unable to degrade A3G-eYFP and/or A3F-eYFP, resulting in an increase in yellow fluorescence. In this counterscreen assay, Vif A3G was screened against the cherry picks ordered from the MLSMR. NIH Chemical Genomics Center [NCGC] NIH Molecular Libraries Probe Centers Network [MLPCN] MLPCN Grant: MH093245 Assay Submitter (PI): Vinay Pathak, National Cancer Institute
A3G-Vif cells were harvested from T225 flask and resuspended in phenol free OPTI-MEM medium with 5% FBS. Then 5 uL of 140,000 cells/mL resuspended cells was dispensed into each well of low base Aurora COC 1,536-well plates (black walled, clear bottom) using a Multidrop Combi dispenser. After overnight culture at 37 deg C with 5% CO2, a total of 23 nL of compounds at 5 selected concentrations from the NPC or positive control (2 mM stock of MG132) in DMSO was transferred to each well of the assay plate using a pintool (Kalypsys, San Diego, CA), and the plates were further incubated at 37 deg C with 5% CO2 for 24 hours. After that, the plates were measured on Acumen Explorer (TTP Lab Tech). The fluorescence was detected by 488 nm/Ex and […].
On to `Nc1ccccc1C=C1Cc2ccccc2C1=O`, for which the Potency was 7.31 µM (active).
Still for that read-out and setting: under `Oc1cccc(Nc2nc(O)c(/C=C3\C=Nc4ccccc43)s2)c1` stands 20.6 µM (active).
For the compound `Cc1cc(N2CCCC2)ccc1/C=C1/C(=O)N(C)C(=S)N1C`, the max response was 40% (inactive).
With `C(=Cc1c[nH]c2ccccc12)c1nccc2ccccc12`, the Potency is 20.6 µM (active).
For the compound `O=c1oc2cc(O)ccc2cc1-c1nc(-c2ccc(Cl)c(Cl)c2)cs1`, the Potency is 1.16 µM (active).
Turning to `Cc1ccc2[nH]c(C)c(/C=C/c3cc[n+](C)cc3)c2c1`, the Potency is 0.627 µM (active).
For `Cc1ccc(/C=N/NC(=O)c2cc(C)oc2C)cc1`, the Potency was 9.94 µM (active).
Take `CC(=O)c1cccc(NC(=S)N2c3ccccc3CC2C)c1` (stereo unspecified): the max response was 10.2% (inactive).
For the compound `CCOC(=O)c1ccc(NC(=S)NC(=O)C2CCCC2)cc1`, the max response is -2.63% (inactive).
On to `COc1ccc(-n2nnnc2-c2ccccc2)cc1`, for which the Potency was 3.14 µM (active).
Turning to `COc1ccc(C(=O)N/N=C/c2cc(Br)ccc2O)cc1OC`, the max response was -1.25% (inactive).
Turning to `CCOc1ccc(S(=O)(=O)NCc2ccccn2)cc1NC(=O)c1ccccc1`, the Potency was 3.96 µM (active).
Regarding `COc1ccc(C)cc1NCc1cc(=O)oc2cc(-c3ccccc3)c(O)cc12`, the max response was -4.57% (inactive).
Same read-out and setting: under `CC1Sc2ccc(C(=O)NCc3ccccn3)cc2NC1=O` (stereo unspecified) stands 3.16% (inactive).
In the case of `c1ccc2c(-c3nc4ccccc4[nH]3)cccc2c1`, the Potency was 11.2 µM (active).
The same measure, in the same setting: in the case of `Cc1sc(NC(=O)c2sc3nc4c(C)cccc4cc3c2N)c(C#N)c1C` it was 17.7 µM (active).
For `CCC(=O)NC(=S)Nc1cccc(Cl)c1N1CCCC1`, the max response is -18% (inactive).
`S=c1[nH]cnc2sc(-c3ccccc3)cc12`: the max response is 1.89% (inactive).
Take `Cc1ccc(NC(=O)/C(C#N)=C\c2ccc(-c3ccc(Cl)cc3)o2)c(C)c1`: the Potency is 5.8 µM (active).
Consider `COc1ccc(NC2=CC(=O)CC(c3ccccc3)C2)c(OC)c1` (stereo unspecified), for which the Potency is 11.2 µM (active).
Consider `N#C/C(=C/c1ccc(N2CCOCC2)o1)C(=O)NC1CCCCC1`, for which the Potency is 16.4 µM (active).
In the case of `C/C(=N\NC(=O)C(C)n1nc(C)c([N+](=O)[O-])c1C)c1ccccc1O` (stereo unspecified), the max response is 3.13% (inactive).
For `Cc1[nH]c2ccccc2c1/C=C/C(=O)c1ccccc1`, the Potency was 18.4 µM (active).
For `CC(NC(=S)Nc1cccc(C(F)(F)F)c1)C(C)(C)C` (stereo unspecified), the max response is 21.6% (inactive).
On to `COc1cc(C(=O)c2ccc3c(c2)OCO3)cc(OC)c1OC`, for which the Potency was 5.59 µM (active).
On the same count and under the same terms, under `CCOC(=O)c1[nH]c(C)c(C(=O)Nc2cc(OC)ccc2OC)c1C` stands 3.53 µM (active).
Turning to `N#C/C(=C/c1ccc(N2CCCCCC2)o1)c1cccc(F)c1`, the Potency was 4.61 µM (active).
Still for that read-out and setting: in the case of `C=C(C(=O)c1ccccc1)C(C(=C)C(=O)c1ccccc1)c1ccc(OC)cc1` it was 9.94 µM (active).
Consider `CN(C)c1ccc2nc3c(=O)[nH]c(=O)nc-3n(CC(O)C(O)C(O)CO)c2c1` (stereo unspecified), for which the max response is 0.486% (inactive).
In the case of `Cc1ccc(/C=C/c2ccc(N(C)C)cc2)[n+](C)c1`, the Potency is 17.7 µM (active).
In the case of `Cc1ccc(NC(=O)C2CCN(S(=O)(=O)c3ccc(Cl)c(C(F)(F)F)c3)CC2)nc1`, the max response was 8.66% (inactive).
`COc1ccc(C)c(Cn2c(-c3nonc3N)nc3ccccc32)c1`: the Potency was 3.14 µM (active).
Same read-out and setting: under `COc1cccc(C(=O)N/N=C/C(Br)=C/c2ccccc2)c1` stands 2.23 µM (active).
As to `COc1cc(Cn2c3ccc(NC(=O)CCc4ccccc4)cc3c(=O)n2C)ccc1F`, the Potency is 3.53 µM (active).
Take `Cc1ccc(-c2cc(NC=O)c3ncc(-c4cccc(C(=O)N(C)C)c4)n3c2)cc1`: the Potency is 8.86 µM (active).
On to `Nc1nonc1-c1nc2ccccc2n1Cc1ccc(F)cc1`, for which the Potency was 12.5 µM (active).
Regarding `O=C(Cc1nc2ccccc2[nH]c1=O)c1ccc(Cl)cc1`, the Potency is 1.03 µM (active).
Consider `C/C(=N\NC(N)=S)C12CC3CC(CC(C3)C1)C2`, for which the max response is 27.9% (inactive).
For the compound `COC(=O)c1cc(NC(=O)c2ccccc2)c(=O)oc1/C=C/Nc1ccc(Oc2ccccc2)cc1`, the max response was 11.8% (inactive).
On to `COc1ccc(C(=S)N2CCN(c3cccc(Cl)c3)CC2)c(OC)c1`, for which the Potency is 3.53 µM (active).
In the case of `Fc1ccc(-c2cnn3c(-c4cccs4)ccnc23)cc1`, the Potency is 5.59 µM (active).
In the case of `COc1ccc(OC)c(NS(=O)(=O)c2ccc(Cl)s2)c1`, the Potency was 12.5 µM (active).
As for `CCOC(=O)c1ccc(/C=C2/C=C(c3ccccc3)N(c3ccc(Cl)c(C(=O)O)c3)C2=O)cc1`, the Potency is 20.6 µM (active).
With `N#Cc1cc2ccccc2nc1SCC(=O)Nc1ccccc1N1CCOCC1`, the max response is -5.1% (inactive).
Consider `CN(C)c1ccc(/C=C/c2ccnc3c(Cl)ccc(Cl)c23)cc1`, for which the Potency is 3.26 µM (active).
On the same count and under the same terms, under `C=CCSc1nnc(C)c(/C=C/Nc2ccc(Cl)cc2)n1` stands 20.6 µM (active).

Values taken from PubChem BioAssay AID651813 (National Center for Advancing Translational Sciences (NCATS), 2012).
